Screens deposited in PubChem by National Center for Advancing Translational Sciences (NCATS).
D2 ag-1 – HTS Assay for Allosteric Agonists of the Human D2 Dopamine Receptor: Primary Screen for Agonists; 340,000 tested, 0.53% active; activation, % at 2 µM; D(2) dopamine receptor (Homo sapiens), P14416; HEK293 T-REx D2 cells, calcium flux agonist mode;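 active = activation over 3 SD above normal in the single-dose calcium agonist read, cut at about 30% in these data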; note: 0% is about no effect
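Agonism scored from kinetic calcium signal (1 read/sec, 180 s) following compound pin transfer, after a 10 s baseline. Cells: HEK293 Trex line expressing inducible D2 receptor coupled to calcium, dye-loaded after overnight culture at 30 C.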
D2 ag-2 – Beta-Arrestin HTS for Positive Allosteric Modulators of the Human D2 Dopamine Receptor: Agonists | AID 624465, 2012 | DiscoveRx PathHunter D2 beta-arrestin, luminescence, 90 min; 100% = 57 uM dopamine signal | D(2) dopamine receptor (Homo sapiens), P14416 | activation, % (concentration not given with the values) | 360,000 tested, 0.084% active; in the data active = activation above about 40%; inconclusive = between about 15% and that limit
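DiscoveRx PathHunter D2 beta-arrestin cells (2,100/well) attached overnight, then compound-stimulated 90 min at 37 C in HBSS/10 mM HEPES/0.1% Tween-20 buffer; beta-galactosidase complementation read by luminescence after 1 h at ambient temperature. Dopamine 57 uM final (EC100) as control.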
D2 PAM-1 – HTS Assay for Positive Allosteric Modulators of the Human D2 Dopamine Receptor: Primary Screen for Potentiators; HEK293 T-REx D2, calcium flux, EC20 dopamine potentiation; potentiation, % at 10 µM; 340,000 tested, 0.34% active; AID 485347, 2010;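 active = potentiation over 3 SD above the plate norm, cut at about 30% in these data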; note: 0% is about no effect
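Potentiation of an EC20 dopamine calcium response measured kinetically over 180 s, after a preceding 180 s compound-only read flagging agonists. Cells: inducible Hek293 Trex D2 line, 4000/well, cultured overnight at 30 C before dye loading.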
D2 antagonist – HTS Assay for Allosteric Antagonists of the Human D2 Dopamine Receptor: Primary Screen for Antagonists; D(2) dopamine receptor (Homo sapiens), P14416; HEK293 TREx D2 cells, calcium flux, dopamine EC80; inhibition, % at 10 µM; 340,000 tested, 2% active; in the data active = inhibition above about 30%; inactive = below that, where a call was filed; note: 0% is about no effect
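Cells plated overnight at 30 C with tetracycline; no-wash calcium dye, 30–90 min RT; 10 s baseline; compound pinned; 180 s read; EC80 dopamine added; another 180 s read.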
D2 PAM-2 – Beta-Arrestin HTS for Positive Allosteric Modulators of the Human D2 Dopamine Receptor: Potentiators | D(2) dopamine receptor (Homo sapiens), P14416 | DiscoveRx D2 beta-arrestin cells, luminescence, 90 min; 100% = 57 uM dopamine signal | potentiation, % (concentration not given with the values) | 360,000 tested, 0.23% active; in the data active = potentiation above about 50%; inconclusive = mostly about 30% to 49%
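D2 cells co-treated with compound plus 50 nM dopamine (EC20) for 90 min at 37 deg C to detect potentiation. Beta-arrestin recruitment was read as enzyme-fragment luminescence after 1 h at ambient temperature. Full response was set by 57 uM dopamine.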
D3 arrestin ag – qHTS of D3 Dopamine Receptor Agonist: D3 Dopamine Receptor B-arrestin Agonist Confirmatory Assay; 2,300 tested, 4% active; Potency, µM (doses to about 76.9 µM), without a hit: top-dose activation, hits mostly activators; shares compounds with D2 ag-1; DiscoveRx D3 beta-arrestin cells, luminescence, 90 min;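 note: potency is the fitted concentration of half-maximal effect; 100% = dopamine control response; nearly all actives have a fitted effect of over 70% in size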
Target sequence (P35462 whole entry, looked up): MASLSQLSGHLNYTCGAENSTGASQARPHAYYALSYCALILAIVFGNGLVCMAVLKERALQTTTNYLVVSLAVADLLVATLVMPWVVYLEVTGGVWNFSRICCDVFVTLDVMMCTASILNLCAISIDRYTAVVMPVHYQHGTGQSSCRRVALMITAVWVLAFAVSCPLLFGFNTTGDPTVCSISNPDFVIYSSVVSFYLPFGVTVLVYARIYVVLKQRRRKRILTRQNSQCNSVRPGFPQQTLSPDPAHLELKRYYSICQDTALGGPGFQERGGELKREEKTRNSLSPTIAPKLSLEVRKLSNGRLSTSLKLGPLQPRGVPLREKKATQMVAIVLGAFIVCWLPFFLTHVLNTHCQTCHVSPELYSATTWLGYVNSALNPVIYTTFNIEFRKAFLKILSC
D2 ag-3 – qHTS of D3 Dopamine Receptor Agonist: D2 Dopamine Receptor B-arrestin Agonist Counterscreen; DiscoveRx PathHunter D2 beta-arrestin, luminescence, 90 min; response scale: percent relative to full dopamine signal; shares compounds with D2 ag-1; Potency, µM (series often up to 76.9 µM), without a hit: at the top dose activation, usual class: activators; 2,300 tested, 5.9% active; note: potency is the fitted concentration of half-maximal effect; % of control where 0% means no effect; nearly all actives have a fitted effect of over 70% in size
* hit, by the source's call; ? = inconclusive; / = no result given. In the library only some 2.4% were active in any assay of this set; here they are far more common. Unless noted, calls come from the whole dose curve; as a rule, active = well fitted activation curve with a large enough effect; inconclusive = small, poorly fitted or top-dose-only effect; inactive = flat fitted curve, though single readings scatter.

SMILES	D2 ag-1	D2 ag-2	D2 PAM-1	D2 antagonist	D2 PAM-2	D3 arrestin ag	D2 ag-3
Cc1cccc(Cc2c(C)nc3c(-c4ccccc4)c(C)[nH]n3c2=O)c1	-1	/	/	/	/	/	/
N#CCN(C(=O)COC(=O)CCCNC(=O)c1ccc(Cl)cc1)c1ccccc1	0	0	2	-11	-10	-3%	2%
CCN1CCc2c(sc(NC(=S)NC(=O)c3ccco3)c2C(N)=O)C1	30*	-10	-5	-21	-19	8%	-5%
CC(Nc1n[nH]c(=O)[nH]c1=O)C(=O)N/N=C/c1ccccc1 (stereo not drawn)	0	-5	9	7	-7	-2%	-4%
Cc1cc(OCc2cc(C(=O)NC3CCC3)no2)cc(C)c1Cl	0	2	-2	43*	-2	6%	7%
Cc1cc(CN(C)C(=O)c2ccc(OC3CCN(CCc4ccccc4)CC3)cc2)on1	0	0	4	-5	-33	/	/
C=CC[C@H]1Cc2c(cccc2[N+](=O)[O-])[C@H](CC=C)N1	36*	?	/	59*	13	?	?
CCOc1cc(C(=O)Nc2ccc(S(=O)(=O)N3CCOCC3)cc2)cc(OCC)c1OCC	-1	-4	-8	2	-22	/	/
C=CCN=C1S/C(=C/c2ccc([N+](=O)[O-])cc2)C(=O)N1CC=C	-1	1	2	5	-5	/	/
CCOC(=O)c1ccc(NNC(=O)CC)c([N+](=O)[O-])c1	-1	-5	3	16	-8	/	/
Brc1cccc(OCCN2CCc3ccccc3C2)c1	52*	-4	-31	96*	-2	25%	1%
Cc1[nH]c2ccccc2c1CN1CCN(c2ccccn2)CC1	51*	3	-22	56*	-17	-12%	6%
CC1CCCC(NC(=O)COC(=O)c2ccc3ncsc3c2)C1C (stereo not drawn)	/	-1	/	/	-4	-2%	4%
O=C(CCNS(=O)(=O)c1ccccc1C(F)(F)F)N1CCCCCCC1	0	-2	-3	3	-2	1%	-2%
CCOC(=O)C1CCN(CC(O)COc2ccc(C(=O)CC)cc2)CC1 (stereo not drawn)	79*	?	-31	56*	10	3%	?
Cc1ccc(S(=O)(=O)N(C)C)cc1NC(=O)C1CCCC1	1	-11	-11	-9	-27	/	/
CC(C)CNC(=O)c1ccc(-c2ccc(F)c(F)c2)c2ccoc12	/	6	/	/	-11	/	/
CC1=CC(C)C(/C=N/N=C(N)N)C(C)C1 (stereo not drawn)	28	-3	-3	19	-6	-1%	-4%
CCn1c2c(c(=O)n3ncc(C(=O)Nc4ccc(OC(F)(F)F)cc4)c13)CN(Cc1ccc(OC)cc1)CC2	-1	/	15	/	/	/	/
COCCN(Cc1ccco1)C(=O)C1CCCN(c2ncnc3c2nc2n3CCCCC2)C1 (stereo not drawn)	-3	1	-19	7	2	4%	-5%
Cc1cc(C(=O)O[C@H]2[C@H](C)NS(=O)(=O)[C@H]3C[C@@H]4C=C[C@]23O4)cc([N+](=O)[O-])c1	0	-3	1	-11	-11	/	/
Cc1ccc(CN2CCN(C(=O)CC(C)C)CC2)cc1	/	9	/	/	7	2%	10%
Nc1c(N(Cc2ccco2)C(=O)COc2ccccc2F)c(=O)[nH]c(=O)n1Cc1ccccc1	1	-5	-3	-10	-6	/	/
N#CCN=C(c1ccccc1)c1ccccc1	0	-8	-8	20	-8	-10%	-3%
CCn1cc(C(=O)N2CCN(Cc3ccc4c(c3)OCO4)CC2)c(=O)c2ccc(C)nc21	68*	6	-24	13	-15	4%	12%
SMILES	D2 ag-1	D2 ag-2	D2 PAM-1	D2 antagonist	D2 PAM-2	D3 arrestin ag	D2 ag-3
COC(=O)c1ccc(C(=O)OC)c(NC(=S)N2CCN(c3ccccn3)CC2)c1	51*	1	-8	15	1	6%	2%
COc1ccc(-n2c(=O)c3ccccc3n(Cc3cccc(C)c3)c2=O)cc1OC	-1	-3	-2	-2	-3	/	/
CCOC(=O)C1CCCN(C(=O)Cn2nc(C)n3c(cc4c(OC)cccc43)c2=O)C1 (stereo not drawn)	19	?	-1	5	8	?	27%
O=c1c(CN2CCN(c3ccccn3)CC2)coc2ccccc12	88*	?	-17	79*	19	11%	?
COc1ccccc1NC(=S)N1CCN(c2ccccn2)CC1	/	1	/	/	-9	-2%	6%
CCCOc1ccc(C(=O)N2CCN(c3ccc(N)cc3Cl)CC2)cc1	31*	-3	-5	2	-3	-3%	2%
CN=c1scc(-c2ccco2)n1/N=C/c1ccc(O)c(O)c1	36*	49*	-9	28	27	?	35µM*
C[C@H](CO)N1C[C@H](C)[C@@H](CN(C)S(C)(=O)=O)Oc2c(NC(=O)Nc3ccccc3)cccc2C1=O	/	2	/	/	-6	/	/
CC1=NN(C(N)=S)C(=O)C1N=Nc1ccccc1C(=O)O (stereo not drawn)	/	-1	/	/	-5	1%	-3%
COc1ccc(CNC(=O)CN(C(=O)CCC(=O)Nc2ccccn2)c2ccc3c(c2)OCO3)cc1	-1	-7	0	5	-3	/	/
Cc1ccc(C)c(NC(=S)N2CCN(c3ccccn3)CC2)c1	19	-2	-5	-16	-14	0%	3%
CC(CCc1ccc(O)cc1)NC1C2CC3CC(C2)CC1C3 (stereo not drawn)	38*	4	-24	71*	-20	-3%	10%
CC(OC(=O)COc1ccc(C#N)cc1)C(=O)c1ccccc1 (stereo not drawn)	0	3	3	32*	1	-2%	-4%
CCOC(=O)c1cc(-c2ccc(OC)cc2)n(CCC(=O)Nc2ccc(OC)cc2OC)c1C	0	/	25	/	/	/	/
O=C1C=C(O)CC(c2ccc(Cl)cc2)C1 (stereo not drawn)	1	-1	4	-8	-21	/	/
Cc1ccc(N2C(=O)CSC23C(=O)N(CC(=O)NC2CCCCC2)c2ccccc23)cc1C (stereo not drawn)	-1	/	-7	/	/	/	/
CCOc1ccc(N2C(=O)CC(NC3CCN(C(=O)c4ccc(F)cc4)CC3)C2=O)cc1 (stereo not drawn)	0	-2	2	38*	13	4%	-1%
